Assay outcomes (PubChem)
Hits are enriched below; roughly 3.5% of the tested compounds scored in any of these assays.
TEAD-YAP inh = TEAD-YAP interaction inhibition, primary screen, TEAD-YAP interaction inhibitor project, luminescence, HEK-TIYL cells; TEAD-Gal4/YAP UAS-luciferase luminescence; inhibition, % at 9.12 µM; 640,000 tested, 1.4% active; in the data active = inhibition above about 32%;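 note: 0% = median of test compound wells and 100% = reference inhibitor wells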
MITF primary = MITF inhibitors, primary screen, biochemical, AlphaScreen, human; AlphaScreen MITF homodimerization, bead proximity signal; AID 1259374, 2018; inhibition, % at 2.6 µM; Microphthalmia-associated transcription factor (Homo sapiens), O75030; 650,000 tested, 0.91% active; in the data active = inhibition above about 50%;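 note: 0% = vehicle wells with protein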
FBW7 activator = FBW7 E3 ligase activators, primary screen, biochemical, AlphaScreen, human; F-box/WD repeat-containing protein 7 (Homo sapiens), Q969H0; AlphaScreen FBW7–phospho-cyclin E peptide binding, activator screen; normalized activity (activation), % at 26.1 µM; 650,000 tested, 0.13% active; AID 1259310, 2017; in the data active = normalized activity above about 1.9%;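 note: purified mutant Fbw7 with reduced substrate affinity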
GPR151 ag = activators of human GPR151, primary screen, cell-based, PathHunter beta-arrestin, luminescence; G-protein coupled receptor 151 (Homo sapiens), Q8TDV0; PathHunter beta-arrestin GPR151 cells; activation, % at 11.2 µM; 650,000 tested, 1% active; AID 1508602, 2020; in the data active = activation above about 4.9%;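 note: 0% = median of compound wells and 100% = cells with positive control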
Target sequence (Q8TDV0 whole entry, looked up): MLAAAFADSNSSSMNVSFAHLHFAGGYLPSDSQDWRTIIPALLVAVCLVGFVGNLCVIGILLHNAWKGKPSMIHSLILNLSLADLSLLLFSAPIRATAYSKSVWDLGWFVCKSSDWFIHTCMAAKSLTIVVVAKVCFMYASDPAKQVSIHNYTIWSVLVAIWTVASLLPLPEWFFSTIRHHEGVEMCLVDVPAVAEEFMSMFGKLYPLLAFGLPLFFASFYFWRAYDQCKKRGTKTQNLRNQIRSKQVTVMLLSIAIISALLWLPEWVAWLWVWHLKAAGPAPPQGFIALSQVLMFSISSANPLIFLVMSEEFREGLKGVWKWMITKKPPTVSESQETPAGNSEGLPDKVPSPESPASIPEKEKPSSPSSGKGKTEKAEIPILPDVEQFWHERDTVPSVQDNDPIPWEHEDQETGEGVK
MITF confirm = MITF inhibitors, retest of hits, confirmation, biochemical, AlphaScreen, triplicate; shares compounds with MITF primary; AlphaScreen MITF homodimerization, biotin/His-MITF beads; 4,700 tested, 16% active; inhibition, % at 2.6 µM;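 active = inhibition above a cutoff derived from the DMSO control wells, cut at about 28% in these data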;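 note: 0% = MITF dimer wells with DMSO only; inhibitors lower the bead chemiluminescence by keeping MITF from dimerizing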
AlphaScreen DR = AlphaScreen optical interference compounds, dose response, counter-screen, biochemical, HTS. AlphaScreen optical interference counterscreen, cell-free. shares compounds with MITF primary. 480 tested, 6% active. AID 1259373, 2018. IC50, µM; call rule not given here
AlphaScreen intf2 = AlphaScreen optical interference compounds, counter-screen for MITF inhibitor project, biochemical, triplicate | inhibition, % at 2.6 µM | shares compounds with MITF primary | LysRS AlphaScreen counterscreen, signal interference | 4,700 tested, 7.6% active;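 active = inhibition above a cutoff derived from the DMSO control wells, cut at about 30% in these data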
Numbers without * were called inactive; . = no result given.

SMILES	TEAD-YAP inh	MITF primary	FBW7 activator	GPR151 ag	MITF confirm	AlphaScreen intf2	others
COc1cc(CN(C)CCN(C)C)cc(OC)c1O	3	55*	0	1	-3	-4
O=C1OC(c2ccc([N+](=O)[O-])cc2Cl)=N/C1=C\c1ccc(Cl)c(Cl)c1	8	22	0	1	.	.
O=C(c1ccc(F)cc1)N1CCN(Cc2ccc3ccccc3c2)CC1	15	58*	1	3	-8	-6
N#Cc1cc(N)c(Nc2ccccc2)cc1C#N	-4	0	0	3	.	.
CC(=O)CC1=C(C(=O)O)N2C(=O)C(N)C2SC1 (stereo unspecified)	11	61*	0	0	30*	0	AlphaScreen DR=>6.5
COc1ccc(C=O)cc1OC(=O)c1ccccc1	5	-4	0	1	.	.
CCOc1ccccc1N1CCN(C(=O)C2CCN(Cc3cccs3)CC2)CC1	3	51*	0	1	11	17
COc1ccc(/C=C(\NC(=O)c2ccco2)C(=O)NCc2ccccc2)cc1	4	3	0	1	.	.
O=C(COC(=O)COc1ccc(Cl)cc1)NCc1ccco1	0	52*	0	1	56*	-6	AlphaScreen DR=>7.2
Cc1ccc2c(c1)C(C)CC(C)(C)N2C(=O)CNCCN1CCOCC1 (stereo unspecified)	-8	87*	0	0	10	23
CCOc1ccc(CN2CCN(Cc3cccc([N+](=O)[O-])c3)CC2)cc1	13	60*	0	1	14	21
Brc1cccc(CN2CCC(N3CCCCC3)CC2)c1	-5	-10	0	0	.	.
CC(=O)NNC(=O)CSc1nnnn1-c1cccc(C(C)=O)c1	4	73*	0	2	4	16
CCCOc1ccc(C(=O)Nc2cccc(-c3nc4ncccc4o3)c2)cc1	0	69*	0	0	13	16
Brc1ncn(-c2ccnc(Nc3ccc(N4CCOCC4)cc3)c2)n1	-1	3	0	0	.	.
COC(=O)C1=C(C)NC2=C(C(=O)CC(c3ccc(Cl)cc3)C2)C1c1cccc([N+](=O)[O-])c1 (stereo unspecified)	13	13	0	1	.	.
Nc1nonc1-c1noc(-c2ccccc2Br)n1	-4	77*	0	-1	8	12
CC(C)/C=C/CN1CCc2nnc(CNC(=O)C3CCC(=O)N3)n2CC1 (stereo unspecified)	4	7	0	-1	.	.
COc1ccc(CN2CCN(Cc3cccc(C)c3)CC2)c(OC)c1	-4	69*	0	-1	-1	3
CCCC(=O)Nc1ccc(Cl)c(C(F)(F)F)c1	14	10	0	2	.	.
Brc1cccc(OCCCCn2cncn2)c1	-3	62*	0	-1	9	13
CCOc1cc(-c2nnc(SCC(=O)NCc3ccc(C)cc3)nc2-c2ccc(OC)c(OCC)c2)ccc1OC	11	-6	0	0	.	.
CCc1cccc(CC)c1-n1c(SCC(=O)NC)nnc1-c1cccnc1	-9	-17	0	2	.	.
CC1CCN(CCCNC(=O)C2CC(=O)N(CCc3ccccc3)C2)CC1 (stereo unspecified)	2	107*	0	-2	-9	-3
COc1cc(CNCc2ccccc2C(F)(F)F)cc(OC)c1OC	-1	65*	0	2	-7	5
SMILES	TEAD-YAP inh	MITF primary	FBW7 activator	GPR151 ag	MITF confirm	AlphaScreen intf2	others
O=C(COc1ccccc1)Nc1ccccn1	21	1	0	-4	.	.
CCC(CC)NC(=O)c1ccc(Cl)cc1[N+](=O)[O-]	5	74*	0	-1	1	9
NC(=O)CCN(CCC(N)=O)S(=O)(=O)c1ccc(Br)cc1	2	-2	0	1	.	.
Clc1ccc(-c2[nH]ncc2CNCc2cccnc2)cc1	4	58*	0	1	-9	-5
O=C(COC(=O)C1CC(=O)N(c2ccccc2)C1)c1ccc(-c2ccccc2)cc1 (stereo unspecified)	17	10	1	4	.	.
COc1ccc(CN2CCCC(C(=O)N3CCCCCC3)C2)cc1OC (stereo unspecified)	0	60*	0	0	-13	-7
CC1CCN(Cc2nnnn2CC(=O)NCC2CC2)CC1	-10	-1	0	3	.	.
O=C(Nc1ccccc1C(F)(F)F)c1ccc(NC(=O)c2ccccc2C(=O)O)cc1	-34	56*	0	1	-3	0
CN(c1cccc(NS(=O)(=O)c2ccc([N+](=O)[O-])cc2)c1)S(C)(=O)=O	13	51*	0	-2	34*	7	AlphaScreen DR=>6.5
CC(=O)N/N=C/c1c(C)[nH]n(-c2ccccc2)c1=O	-3	42	1	2	.	.
COc1ccccc1NC(=O)C1=C(C)NC(SCC(=O)Nc2cccc(C)c2C)=C(C#N)C1c1ccco1 (stereo unspecified)	32*	56*	0	0	3	7
COc1nn(C)cc1C(=O)Nc1ccc(C(=O)N2CCN(Cc3cccnc3)CC2)cc1	2	14	0	0	.	.
Cc1cncc2c(S(=O)(=O)N3CC[C@@H](NC(=O)C(O)c4ccc(F)cc4F)C3)cccc12 (stereo partly specified)	-7	59*	0	0	58*	12	AlphaScreen DR=>6.5
N#Cc1ccsc1NC(=O)c1ccccc1Cl	1	9	0	0	.	.
Cc1ccc(S(=O)(=O)CCC(=O)OCC(=O)c2ccc(Cl)s2)cc1	0	9	0	-1	.	.
O=S(=O)(Nc1ccc2c(c1)OCCO2)c1ccc(Cl)cc1	-8	5	0	-1	.	.
CCN(C(=O)CN1CCN(C)CC1)c1cccc2ccccc12	2	85*	0	0	-4	-4
CCCN1CCC(NCc2ccccc2C(F)(F)F)CC1	9	55*	0	0	-3	-2
Cc1ccc(Cn2ccn(-c3cccc(Cl)c3)c(=O)c2=O)cc1	6	12	1	-2	.	.
Cc1ccc(N2C(=O)NC(=O)/C(=C\c3cc(C)n(C)c3C)C2=O)cc1	5	15	0	-1	.	.
c1ccc(CN2CCN(C3CCCC3)CC2)cc1	15	75*	0	0	-5	-10
